Results on 51 compounds are retold here after PubChem BioAssay AID504467 (National Center for Advancing Translational Sciences (NCATS), 2011).

Hit rate of the full screen: of about 330,000 compounds, about 7,700 (2.3%) were called active. Not shown: some 26% with an inconclusive outcome. Calls come from the whole dose curve; as a rule, active = well fitted inhibition curve with a large enough effect; inconclusive = small, poorly fitted or top-dose-only effect, or effect the other way; inactive = flat fitted curve, though single readings scatter. Many of the other results were omitted from the sample, so actives are more common in it than they were.
% is set by controls: 0 for no effect and ±100 for the full control effect; potency is the fitted concentration of half-maximal effect.

The test can be described thus: qHTS screen for small molecules that inhibit ELG1-dependent DNA repair in human embryonic kidney (HEK293T) cells expressing luciferase-tagged ELG1. Note: nearly all actives have a fitted effect of over 55% in size. The following applies: HEK293T ELG1-luciferase reporter, luminescence, 16 h, DNA damage induced by 5-fluorouridine; series mostly up to 46.1 µM; activity change, negative = inhibition: at the top concentration. A digest of the protocol:
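Cells (2,000 per well) received 5-fluorouridine plus test compound or DMSO and were incubated 16 hr at 37 °C, 5% CO2. Luciferase activity was read by luminescence 30 min after ONE-Glo addition; signal suppression marked inhibition of damage-induced ELG1 function.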
In general terms: Quantitative high-throughput screening tests each substance at several concentrations.
In the case of `COC(=O)c1[nH]c2cccc(C)c2c1NC(=O)CN1CCCc2ccccc21`, the Potency is 18.4 µM (active). For `Cc1cccc(NC(=O)Nc2ccc(OCc3ccccc3)cc2)n1`, the “activity change, negative = inhibition” value was 14.9% (inactive).

For `COC(=O)CNC(=O)c1cc(-c2ccncc2)nc2ccccc12`, the “activity change, negative = inhibition” value was 4.24% (inactive).

In the case of `Cc1ccc(C)c(N2CCN(C(=O)CCCCCn3c(=S)[nH]c4ccc(N5CCOCC5)cc4c3=O)CC2)c1`, the Potency was 5.8 µM (active).

With `COc1ccc(CCNC(=O)C2CCCN(S(=O)(=O)c3ccc(OC)cc3)C2)cc1` (stereo unspecified), the “activity change, negative = inhibition” value was -14.9% (inactive). Same read-out and setting: the value for `CCOc1ccc(NC(=O)COc2ccc(S(=O)(=O)N3CCCC3)cc2)cc1` was 0.975% (inactive).

In the case of `CCCCN1C(=O)C(C)=C(C)C1OCCc1ccc(OC)c(OC)c1` (stereo unspecified), the “activity change, negative = inhibition” value was -6.77% (inactive). Regarding `O=C(CSc1nc2ccccc2c(=O)n1Cc1ccc(F)cc1)NCC1CCCO1` (stereo unspecified), the “activity change, negative = inhibition” value is 4.76% (inactive). As to `Cc1nc2ccccc2c(-c2ccccc2)c1C(=O)c1ccccc1`, the “activity change, negative = inhibition” value was -18.7% (inactive). Still for that read-out and setting: next, `CN(Cc1nc2ccccc2s1)C(=O)c1ccc(F)cc1`: 11.3% (inactive); `Cc1ccc2nc(SCC(=O)N3CC(C)OC(C)C3)nc(=O)n2c1` (stereo unspecified): 28.1% (inactive).

Regarding `N#C/C(=C(/O)Cc1cccc2ccccc12)c1nc2ccccc2s1`, the Potency is 20.6 µM (active). For `CCC(C)N(C(=O)CSc1ncnc2c1cnn2-c1ccccc1)C1CCS(=O)(=O)C1` (stereo unspecified), the “activity change, negative = inhibition” value was -23.7% (inactive). Turning to `COc1ccc(NC(=O)c2sc(N3CCOCC3)nc2-c2ccccc2)c(OC)c1`, the Potency was 13 µM (active). Consider `CCCN(CC(=O)Nc1ccccc1C)C(=O)c1ccc2[nH]c3c(c2c1)CC(C)CC3` (stereo unspecified), for which the Potency was 9.2 µM (active). Regarding `CNC(=O)c1sc(Nc2ccc(OCc3ccccc3)cc2)nc1C`, the Potency is 8.2 µM (active).

For the compound `CCCN(CC(=O)Nc1ccccc1C)C(=O)c1cc(=O)[nH]c2ccccc12`, the “activity change, negative = inhibition” value is 23.1% (inactive). In the case of `COc1ccc(CCN(C(=O)COc2ccccc2)c2nc(-c3ccccc3)cs2)cc1OC`, the Potency was 23.1 µM (active). In the case of `C=CC(COCc1ccccc1)N(CC(=O)OC)S(=O)(=O)c1cc(Br)ccc1OC` (stereo unspecified), the “activity change, negative = inhibition” value was -2.49% (inactive). As for `CC1CCc2[nH]c3ccc(C(=O)N(C)CC(=O)Nc4cccc(F)c4)cc3c2C1` (stereo unspecified), the “activity change, negative = inhibition” value was -15.3% (inactive). Consider `CC(C)(C)c1ccc(C(=O)N2CCN(CCNC(=O)C(=O)Nc3ccc(F)cc3)CC2)cc1`, for which the “activity change, negative = inhibition” value is -5.49% (inactive).

In the case of `Cc1oc2c(c1C(=O)N1CCOCC1)C(=O)c1ccccc1C2=O`, the Potency was 4.61 µM (active). For `CCc1cc2c(NC3CCCC3)ncnc2s1`, the “activity change, negative = inhibition” value was 4.18% (inactive). Same read-out and setting: the value for `C/C=C/C(=O)Nc1ccc(N2CCN(c3ccc(C(F)(F)F)cn3)CC2)nc1` was -9.39% (inactive); that for `COc1ccc(C(CNC(=O)c2ccc(S(=O)(=O)Nc3ccccc3C)cc2)N2CCOCC2)cc1` (stereo unspecified) was -13.2% (inactive); that for `COc1cc(OC)cc(-c2c(-c3ccc(F)cc3)c3cc(-c4ccc5cc[nH]c5c4)ccc3n2C)c1` was 27.6% (inactive). For the compound `Cc1ccc2[nH]c(=O)c(CN(CCCN(C)C)C(=O)Nc3cccc(Cl)c3)cc2c1`, the “activity change, negative = inhibition” value was 0% (inactive). Same read-out and setting: the value for `CCOc1ccc(NS(=O)(=O)c2ccc(Cl)c(C(=O)N(C)Cc3cccnc3)c2)cc1` was -12.3% (inactive); that for `Cn1cc(CCC(=O)NC2CC2)c2ccccc21` was -3.64% (inactive); that for `Cc1ccc(S(=O)(=O)N2CCCC(C(=O)N3CCN(C)CC3)C2)cc1` (stereo unspecified) was -5.55% (inactive). As to `COc1ccc(CN(C(=O)CSc2nnc(-c3ccc(OC)c(OC)c3)o2)c2ccc(F)cc2)cc1`, the Potency is 16.4 µM (active).

Take `CCN(CC(=O)Nc1ccc(S(=O)(=O)N2CCCC2)cc1)CC(=O)Nc1cccc(OC)c1`: the “activity change, negative = inhibition” value was 0.139% (inactive). On the same count and under the same terms, the value for `COc1ccccc1CNC(=O)C1CCCN(S(=O)(=O)c2cccc3cccnc23)C1` (stereo unspecified) was -0.624% (inactive). With `COc1cccc(CNC(=O)C(=O)NCCC2CCCCN2S(=O)(=O)c2ccc(C)cc2)c1` (stereo unspecified), the “activity change, negative = inhibition” value was -29.2% (inactive). On the same count and under the same terms, next, `COc1ccc(CNC(=O)COC(=O)c2sccc2C)cc1OC`: 10.7% (inactive); `O=C1[C@@H](c2ccccc2)[C@@H](c2ccccc2)N1c1cccnc1`: 17.2% (inactive). On to `Cn1c(=O)c2c(ncn2CCc2ccccc2)n(C)c1=O`, for which the “activity change, negative = inhibition” value is 8.66% (inactive). Take `COc1ccc2[nH]c3nc(SCC(=O)NC4CC4)nnc3c2c1`: the “activity change, negative = inhibition” value is 8.12% (inactive). On the same count and under the same terms, the value for `O=C(CSc1nc2nccnc2c(=O)n1Cc1cccs1)Nc1ccccc1F` was 15.3% (inactive); that for `CCOC(=O)N1CCN(CC(=O)Nc2ccc(F)cc2)CC1` was 15.5% (inactive); that for `Cc1ccc(C)c(N2CCN(C(=O)CCc3nc4ccccc4[nH]3)CC2)c1` was -4.67% (inactive). As to `O=C(O)C1CCCN(S(=O)(=O)c2cccc3cccnc23)C1` (stereo unspecified), the “activity change, negative = inhibition” value was 5.15% (inactive). For the compound `COc1ccc2c(CN3CCN(S(=O)(=O)c4cccs4)CC3)cc(=O)oc2c1`, the Potency is 23.1 µM (active).

With `C=CCSc1nsc(NC(=O)Nc2cccc(C(C)=O)c2)n1`, the Potency is 7.3 µM (active). As for `C=CCC[C@@H](Cc1ccc(F)cc1)C(=O)O[C@H](CNC(=O)[C@H](CC=C)CC(=O)N(CCO)Cc1ccccc1)c1ccccc1`, the Potency is 20.6 µM (active). Take `Cc1nc(-c2ccc(F)cc2)c(CC(=O)Nc2cccc(S(=O)(=O)N3CCOCC3)c2)s1`: the “activity change, negative = inhibition” value was -9.34% (inactive). On the same count and under the same terms, the value for `CCCN1C2CCCC1CC(NC(=O)c1cccc(OC)c1)C2` (stereo unspecified) was -8.9% (inactive); that for `COc1ccc2oc(C(=O)N(CC(C)C)C3CCS(=O)(=O)C3)c(C)c2c1` (stereo unspecified) was 2.82% (inactive).

For the compound `CC1=C(C(N)=O)C(c2ccc(Br)cc2)n2ncnc2N1` (stereo unspecified), the “activity change, negative = inhibition” value was 0% (inactive). Still for that read-out and setting: the value for `Cc1nnc(SCC(=O)N/N=C/c2cn(-c3ccccc3)nc2-c2ccc(F)cc2)n1-c1ccccc1` was -7.68% (inactive). As for `Cc1ccc(C)c(OCCC(=O)Nc2cccc(S(=O)(=O)N3CCCC3)c2)c1`, the “activity change, negative = inhibition” value was -28.4% (inactive).
